Assay results taken from PubChem BioAssay (NCI).
Compounds without any hit were thinned out: in the full panel of roughly 79,000, 15% have a hit. Active and inactive are the calls of the source. Cut-off read from the data, not from the text of the source: active = growth inhibition above about 70%; inactive = the rest.

Key:
[1] = NCI Yeast Anticancer Drug Screen. Data for the rad52 strain (AID 147);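 note: 0% = growth of vehicle-treated control cultures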; conditions: S. cerevisiae rad52 mutant growth inhibition, stronger effect = higher value
In short: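 Genetically altered yeast (DNA damage repair defect) treated with compound; inhibition calculated relative to vehicle.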

[2] = NCI Yeast Anticancer Drug Screen. Data for the wt1 strain (AID 149);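 note: 0% = growth of vehicle-treated wt1 cultures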; conditions: S. cerevisiae wt1 strain (SPY 50644) growth inhibition, stronger effect = higher value
In short: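 Growth inhibition read against vehicle controls after compound exposure of the wt1 yeast strain.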

[3] = NCI Yeast Anticancer Drug Screen. Data for the rad50EPP+ strain (AID 151);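 note: 0% = growth of vehicle-treated control cultures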; conditions: S. cerevisiae rad50 mutant strain, stronger effect = higher value
In short: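 Strain rad50EPP+; compound exposure; % growth inhibition vs vehicle.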

[4] = NCI Yeast Anticancer Drug Screen. Data for the mgt1 strain (AID 153); conditions: S. cerevisiae mgt1 mutant growth inhibition, stronger effect = higher value
In short: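 Read-out: yeast growth inhibition vs vehicle control. Strain mgt1, drawn from a panel altered in DNA damage repair or cell cycle control.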

[5] = NCI Yeast Anticancer Drug Screen. Data for the rad50 strain (AID 155);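 note: 0% = growth of vehicle-only cultures of the same strain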; conditions: S. cerevisiae rad50 strain growth inhibition, stronger effect = higher value
In short: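 Readout: growth inhibition relative to vehicle-treated cultures. Compound exposure was carried out in a genetically defined yeast strain deficient in DNA damage repair.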

[6] = NCI Yeast Anticancer Drug Screen. Data for the mec2-1 strain (AID 157); conditions: S. cerevisiae mec2-1 strain, stronger effect = higher value
In short: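 Cells of the genetically defined mec2-1 yeast strain are incubated with test compound. Inhibition of growth is calculated against vehicle-treated controls.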

[7] = NCI Yeast Anticancer Drug Screen. Data for the rad14 strain (AID 159);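 note: 0% = growth of vehicle-treated control cultures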; conditions: S. cerevisiae rad14 strain growth inhibition, stronger effect = higher value
In short: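 Growth inhibition vs vehicle controls; genetically altered yeast strain (DNA damage repair defect) treated with test compounds.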

[8] = NCI Yeast Anticancer Drug Screen. Data for the sgs1 mgt1 strain (AID 161);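 note: 0% = growth of cultures given vehicle only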; conditions: S. cerevisiae sgs1 mgt1 strain, stronger effect = higher value
In short: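 Test agents were incubated with a DNA-repair-mutant yeast strain. Growth was then read and compared against vehicle-treated controls.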

[9] = NCI Yeast Anticancer Drug Screen. Data for the CLN2oe strain (AID 163);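 note: 0% = growth of vehicle-only control cultures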; conditions: S. cerevisiae CLN2oe strain, stronger effect = higher value
In short: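 Strain altered in cell-cycle control, incubated with compound; growth compared to solvent-treated controls.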

[10] = NCI Yeast Anticancer Drug Screen. Data for the cln2 rad14 strain (AID 165);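 note: 0% = growth equal to vehicle treated cultures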; conditions: S. cerevisiae cln2 rad14 strain, stronger effect = higher value
In short: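 The screen exposed genetically defined yeast (cln2 rad14) to test compounds and scored growth inhibition relative to vehicle-treated controls.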

[11] = NCI Yeast Anticancer Drug Screen. Data for the bub3 strain (AID 167); conditions: S. cerevisiae bub3 mutant strain, stronger effect = higher value
In short: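 Readout: yeast growth inhibition, expressed relative to vehicle-only wells. The test organism is a mutant strain from a panel with lesions in DNA repair or checkpoint genes.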

[12] = NCI Yeast Anticancer Drug Screen. Data for the wt2 strain (AID 169);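 note: 0% = growth of vehicle-treated yeast cultures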; conditions: S. cerevisiae wt2 strain growth inhibition, stronger effect = higher value
In short: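 Steps: yeast strain treated with compound; growth recorded; inhibition calculated relative to cultures given vehicle alone.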

[13] = NCI Yeast Anticancer Drug Screen. Data for the mlh1 strain (AID 171);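 note: 0% = growth of vehicle-treated control cultures of the same strain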; conditions: S. cerevisiae mlh1 strain growth inhibition, stronger effect = higher value
In short: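 Yeast screen: mutant strain plus compound, growth scored against vehicle control wells.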

[14] = NCI Yeast Anticancer Drug Screen. Data for the sgs1 strain (AID 173);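 note: 0% = growth of vehicle-only control cultures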; conditions: S. cerevisiae sgs1 mutant, stronger effect = higher value
In short: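 Inhibition of yeast growth served as the measure. The mutant strain was treated with each compound, and growth was normalised to cultures receiving vehicle alone.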

[15] = NCI Yeast Anticancer Drug Screen. Data for the mlh1 rad18 strain (AID 175); conditions: S. cerevisiae mlh1 rad18 strain growth inhibition, stronger effect = higher value
In short: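 Compound-treated yeast growth, normalised to vehicle controls. Strain bears defined DNA repair mutations.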

[16] = NCI Yeast Anticancer Drug Screen. Data for the rad18 strain (AID 177); conditions: S. cerevisiae rad18 mutant growth inhibition, stronger effect = higher value
In short: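 Inhibition values reflect reduced yeast growth compared with vehicle-treated controls, using a strain engineered with a DNA damage repair defect.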

[17] = at 5.0 µM (retest, dose inferred, filed as 0.5)
[18] = at 50.0 µM (retest, dose inferred, filed as 5.0)

Measured: growth inhibition

CCCCCCCCCC(=O)N(CCC)CCC
inactive: [1]; at 1.2 µM -11% | [1]; at 3.7 µM -15% | [1]; at 11.0 µM -19% | [1]; at 33.0 µM 42% | [2]; at 1.2 µM -10% | [2]; at 3.7 µM -10% | [2]; at 11.0 µM -17% | [3]; at 1.2 µM 1% | [3]; at 3.7 µM 9% | [3]; at 11.0 µM 11% | [3]; at 33.0 µM 43% | [4]; at 1.2 µM -14% | [4]; at 3.7 µM -20% | [4]; at 11.0 µM -25% | [4]; at 33.0 µM 0% | [5]; at 1.2 µM 2% | [5]; at 3.7 µM -8% | [5]; at 11.0 µM -2% | [5]; at 33.0 µM 48% | [6]; at 1.2 µM -4% | [6]; at 3.7 µM 1% | [6]; at 11.0 µM -15% | [7]; at 1.2 µM -9% | [7]; at 3.7 µM -6% | [7]; at 11.0 µM -15% | [7]; at 33.0 µM 29% | [8]; [17] -38% | [8]; [18] 56% | [9]; at 1.2 µM 3% | [9]; at 3.7 µM -2% | [9]; at 11.0 µM 0% | [9]; at 33.0 µM 45% | [10]; [17] 48% | [10]; [18] 65% | [11]; at 1.2 µM -29% | [11]; at 3.7 µM -27% | [11]; [17] -7% | [11]; at 11.0 µM -37% | [11]; at 33.0 µM 67% | [12]; at 1.2 µM -5% | [12]; at 3.7 µM -2% | [12]; at 11.0 µM -10% | [12]; at 33.0 µM 49% | [13]; at 1.2 µM 2% | [13]; at 3.7 µM -15% | [13]; at 11.0 µM -13% | [13]; at 33.0 µM 41% | [14]; at 1.2 µM -4% | [14]; at 3.7 µM -9% | [14]; at 11.0 µM -17% | [16]; at 1.2 µM 15% | [16]; at 3.7 µM 21% | [16]; at 11.0 µM 15% | [16]; at 33.0 µM 68%
active: [1]; at 100.0 µM 96% | [2]; at 33.0 µM 79% | [2]; at 100.0 µM 98% | [3]; at 100.0 µM 77% | [4]; at 100.0 µM 96% | [5]; [17] 97% | [5]; [18] 96% | [5]; at 50.0 µM 90.9% | [5]; at 100.0 µM 97% | [6]; [17] 97% | [6]; at 33.0 µM 73% | [6]; [18] 98% | [6]; at 50.0 µM 93.3% | [6]; at 100.0 µM 97% | [7]; at 100.0 µM 97% | [8]; at 50.0 µM 92.9% | [9]; at 100.0 µM 98% | [10]; at 50.0 µM 91.1% | [11]; [18] 73% | [11]; at 50.0 µM 92% | [11]; at 100.0 µM 97% | [12]; at 100.0 µM 97% | [13]; at 100.0 µM 96% | [14]; at 33.0 µM 73% | [14]; at 100.0 µM 98% | [15]; [17] 99% | [15]; [18] 99% | [15]; at 50.0 µM 90.3% | [16]; at 100.0 µM 98%

O=C1Oc2ccccc2C(=O)/C1=C/N1C(=O)N/C(=C\c2ccccc2Br)C1=O
active: [1]; at 100.0 µM 91% | [4]; at 100.0 µM 96% | [5]; at 50.0 µM 91.9% | [5]; at 100.0 µM 95% | [6]; at 100.0 µM 86% | [7]; at 100.0 µM 97% | [8]; at 50.0 µM 89.7% | [11]; at 50.0 µM 94.5% | [11]; at 100.0 µM 83% | [12]; at 100.0 µM 96% | [13]; at 100.0 µM 97% | [14]; at 100.0 µM 96% | [15]; at 50.0 µM 95.5% | [16]; at 100.0 µM 94%
inactive: [1]; at 1.2 µM 1% | [1]; at 3.7 µM 4% | [1]; at 11.0 µM 13% | [1]; at 33.0 µM 43% | [2]; at 1.2 µM 4% | [2]; at 3.7 µM 7% | [2]; at 11.0 µM 8% | [2]; at 33.0 µM 18% | [2]; at 100.0 µM 55% | [3]; at 1.2 µM -2% | [3]; at 3.7 µM 1% | [3]; at 11.0 µM 6% | [3]; at 33.0 µM 21% | [3]; at 100.0 µM 57% | [4]; at 1.2 µM 0% | [4]; at 3.7 µM 1% | [4]; at 11.0 µM 7% | [4]; at 33.0 µM 25% | [5]; at 1.2 µM -2% | [5]; at 3.7 µM -11% | [5]; [17] -6% | [5]; at 11.0 µM -3% | [5]; at 33.0 µM 40% | [5]; [18] 54% | [6]; at 1.2 µM 1% | [6]; at 3.7 µM 1% | [6]; [17] -15% | [6]; at 11.0 µM 7% | [6]; at 33.0 µM 27% | [6]; [18] 5% | [6]; at 50.0 µM 56.1% | [7]; at 1.2 µM 1% | [7]; at 3.7 µM 2% | [7]; at 11.0 µM 13% | [7]; at 33.0 µM 59% | [8]; [17] -3% | [8]; [18] 17% | [9]; at 1.2 µM -3% | [9]; at 3.7 µM 4% | [9]; at 11.0 µM 14% | [9]; at 33.0 µM 33% | [9]; at 100.0 µM 56% | [10]; [17] 15% | [10]; [18] 13% | [10]; at 50.0 µM 39.5% | [11]; at 1.2 µM 0% | [11]; at 3.7 µM -1% | [11]; [17] 7% | [11]; at 11.0 µM 6% | [11]; at 33.0 µM 29% | [11]; [18] 33% | [12]; at 1.2 µM 1% | [12]; at 3.7 µM 2% | [12]; at 11.0 µM 6% | [12]; at 33.0 µM 33% | [13]; at 1.2 µM 0% | [13]; at 3.7 µM 5% | [13]; at 11.0 µM 12% | [13]; at 33.0 µM 43% | [14]; at 1.2 µM 2% | [14]; at 3.7 µM 5% | [14]; at 11.0 µM 14% | [14]; at 33.0 µM 54% | [15]; [17] 4% | [15]; [18] 52% | [16]; at 1.2 µM -1% | [16]; at 3.7 µM 1% | [16]; at 11.0 µM 6% | [16]; at 33.0 µM 51%

O=C1c2ccccc2-c2cc3ccccc3c(=O)n21
inactive: [1]; at 1.2 µM 32% | [1]; at 3.7 µM 64% | [2]; at 1.2 µM -21% | [2]; at 3.7 µM 0% | [2]; at 11.0 µM 31% | [2]; at 33.0 µM 58% | [2]; at 100.0 µM 51% | [3]; at 1.2 µM 41% | [4]; at 1.2 µM 12% | [4]; at 3.7 µM 2% | [4]; at 11.0 µM 37% | [5]; at 1.2 µM 32% | [5]; at 3.7 µM 64% | [5]; [17] 1% | [6]; at 1.2 µM 13% | [6]; at 3.7 µM 19% | [6]; [17] -14% | [6]; at 11.0 µM 48% | [6]; [18] 41% | [7]; at 1.2 µM 11% | [7]; at 3.7 µM 20% | [7]; at 11.0 µM 42% | [7]; at 33.0 µM 66% | [7]; at 100.0 µM 69% | [8]; [17] 9% | [8]; [18] 46% | [9]; at 1.2 µM 1% | [9]; at 3.7 µM 4% | [9]; at 11.0 µM 23% | [9]; at 33.0 µM 51% | [9]; at 100.0 µM 68% | [10]; [17] 22% | [10]; [18] 15% | [10]; at 50.0 µM 14.3% | [11]; at 1.2 µM 3% | [11]; at 3.7 µM 2% | [11]; [17] -2% | [11]; at 11.0 µM 10% | [11]; at 33.0 µM 68% | [11]; [18] 56%
active: [1]; at 11.0 µM 91% | [1]; at 33.0 µM 93% | [1]; at 100.0 µM 87% | [3]; at 3.7 µM 76% | [3]; at 11.0 µM 90% | [3]; at 33.0 µM 92% | [3]; at 100.0 µM 80% | [4]; at 33.0 µM 71% | [4]; at 100.0 µM 76% | [5]; at 11.0 µM 88% | [5]; at 33.0 µM 89% | [5]; [18] 92% | [5]; at 50.0 µM 91.7% | [5]; at 100.0 µM 84% | [6]; at 33.0 µM 70% | [6]; at 50.0 µM 85.3% | [6]; at 100.0 µM 77% | [8]; at 50.0 µM 81% | [11]; at 50.0 µM 84.5% | [11]; at 100.0 µM 72%
